# Rab9 prom act: activators of Rab9 promoter. hit rate 2.8% among 320,000. AID 485297. Huh7 Rab9 promoter-luciferase reporter, luminescence, 24 h. Potency, µM (titrated, usually from 9.22 µM), most hits filed as activators; also: nearly all actives have a fitted effect of over 60% in size
#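 Quantitative HTS format; Huh7 Rab9-luciferase reporter cells (1500/well) receive compound 2 h post-plating, incubate 24 h at 37 °C, then get luciferase reagent for 10 min before luminescence reading.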
# SMN2 splice up: SMN2 splice variant enhancement; HEK293 SMN2-luciferase splicing reporter, luminescence, 30-36 h; Potency, µM (highest dose often 46.1 µM), hits mostly activators; hit rate 2.8% among 210,000; AID 1458; also: nearly all actives have a fitted effect of over 55% in size
#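 HEK293 cells carry an SMN2 […]–luciferase reporter in which exon 7 inclusion puts luciferase in frame. Cells were plated 10-12 h before compound addition, then incubated 30-36 h at 37C. ONE-Glo luminescence was read; sodium butyrate at 4.5 mM final served as control.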
# NPC1 prom act: activators of NPC1 promoter; Potency, µM (doses to about 9.22 µM), hits mostly activators; AID 485313; hit rate 2.4% among 320,000; Huh7 NPC1 promoter luciferase reporter, 24 h; also: nearly all actives have a fitted effect of over 60% in size
#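 Cells: Huh7 expressing luciferase under the NPC1 promoter, 1500/well. Seeded 2 h, compound added, incubated 24 h at 37 °C. Luciferase reagent, 10 min ambient, then luminescence.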
# ELG1 genotoxic: induces genotoxicity in HEK293T cells with luciferase-tagged ELG1; HEK293T ELG1-luciferase reporter, luminescence, 16 h; Potency, µM (titrated, usually from 46 µM), hits mostly activators; AID 504466; hit rate 1.3% among 330,000; also: nearly all actives have a fitted effect of over 60% in size
#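 After overnight (16 hr) compound treatment at 37 °C, ELG1-luciferase HEK293T cells were lysed with ONE-Glo; luminescence quantified 30 min later at room temperature.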
# Luc counter: Kinase-Glo luciferase inhibition (counter-screen); Q27757; Kinase-Glo luciferase, ATP luminescence, 8 min; Potency, µM (top dose mostly 38.3 µM), hits mostly inhibitors; hit rate 0.28% among 200,000; AID 1379; also: nearly all actives have a fitted effect of over 60% in size
#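 Luminescence was the read-out, taken after 8-minute incubation at ambient temperature. Luciferase turned over luciferin with 10 uM ATP in imidazole pH 7.2 buffer containing KCl, MgCl2, Tween 20 and BSA.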
# FLuc modulator: firefly luciferase modulation, counter-screen for miR-21 project. purified FLuc, Km substrates, luminescence inhibition. Potency, µM (top dose mostly 57.5 µM), actives largely listed as inhibitors. hit rate 6.9% among 360,000; also: nearly all actives have a fitted effect of over 55% in size
# Target sequence (P08659 whole entry, looked up): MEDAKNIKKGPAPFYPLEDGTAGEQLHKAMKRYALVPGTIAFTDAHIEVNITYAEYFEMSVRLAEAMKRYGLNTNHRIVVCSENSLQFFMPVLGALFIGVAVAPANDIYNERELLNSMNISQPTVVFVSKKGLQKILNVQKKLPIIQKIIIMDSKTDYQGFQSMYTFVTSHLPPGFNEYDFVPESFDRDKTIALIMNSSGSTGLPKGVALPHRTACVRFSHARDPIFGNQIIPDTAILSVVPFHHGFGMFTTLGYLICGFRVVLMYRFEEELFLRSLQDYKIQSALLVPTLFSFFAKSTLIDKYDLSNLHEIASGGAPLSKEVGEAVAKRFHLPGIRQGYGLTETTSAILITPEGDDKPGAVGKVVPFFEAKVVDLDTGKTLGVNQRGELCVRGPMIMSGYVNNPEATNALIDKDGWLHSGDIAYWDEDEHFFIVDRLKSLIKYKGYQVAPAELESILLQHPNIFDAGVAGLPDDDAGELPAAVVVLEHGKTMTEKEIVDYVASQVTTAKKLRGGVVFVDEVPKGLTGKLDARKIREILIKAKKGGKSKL
#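 Purified P. pyralis luciferase, 10 nM final, with Km-level 10 uM D-luciferin and 10 uM ATP in 50 mM Tris acetate pH 7.5, 10 mM Mg acetate, 0.01% Tween-20, 0.05% BSA; 6-point qHTS titration about 60 µM downward; luminescence read.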
# Numbers stand for hits; n = inactive; u = inconclusive; x = not tested or not shown; [ ] = another dose, or the depositor's remark. Compounds with a hit are over-represented: about 7.5% of the library has one in this group of screens. Calls follow the shape of the dose curve; as a rule, active = well fitted curve in the direction sought with a large enough effect; inconclusive = small, poorly fitted or top-dose-only effect, or another doubt; inactive = no such curve, though single readings can be large; an effect the other way counts as inactive or inconclusive.
SMILES,Rab9 prom act,SMN2 splice up,NPC1 prom act,ELG1 genotoxic,Luc counter,FLuc modulator
CN(C)S(=O)(=O)c1ccc(C(=O)NCCOc2ccccc2)cc1,2.8µM,11µM,4µM,u,n,13µM
Cc1ccc(NC(=O)Cn2cnc3sc(C)c(S(=O)(=O)N4CCN(c5ncccn5)CC4)c3c2=O)cc1F,x,n,x,x,x,n
Cc1ccccc1-c1nc2sc3c(c2c(=O)o1)CCC3,n,n,n,n,n,2.39µM
CCc1ccc2oc(-c3cccc(NC(=O)c4cccnc4)c3)nc2c1,u,n,u,n,n,1.35µM
CCn1cnc2cc(NCc3ccc(Cl)cc3)ccc21,2.5µM,x,2.8µM,u,x,11µM
COc1ccc2cc(C(=O)/C=C/c3cc(OC)c(O)c(OC)c3)ccc2c1,n,x,u,n,x,1.9µM
COc1ccc(CCNC(=O)c2cc3c(s2)-c2c(C)cccc2OC3)c(OC)c1,x,n,x,x,x,n
CCOc1ccc(-c2nonc2NC(=O)c2oc3cc(C)c(C)cc3c2C)cc1OCC,x,n,x,x,x,n
O=C(Nc1cc(Br)c(O)c(Br)c1)c1cccc(NC(=O)c2ccco2)c1,n,x,n,n,x,11µM
Cc1ccnc(NC(=O)CNC(=O)c2ccc3c(c2)OCO3)c1,n,x,n,n,x,n
O=C(CCCN1C(=O)/C(=C\c2ccccc2)SC1=S)Nc1cccc(C(=O)O)c1,n,x,n,n,x,u
CCc1ccc(-c2cc(C(=O)O)c3ccccc3n2)s1,1.4µM,x,2µM,n,x,0.54µM
CCCC[n+]1ccc(-c2nc3ccc([N+](=O)[O-])cc3[nH]2)cc1,u,11µM,n,n,n,u
CCNC(=O)CC1SC(=Nc2cccc3ccccc23)N(C)C1=O (stereo unspecified),n,n,n,n,n,n
Cc1ccc(C(=O)/C=C/c2ccc3c(c2)OCO3)o1,n,n,n,n,n,2.4µM
O=C(/C=C/c1ccnc2ccccc12)c1cccs1,0.316µM,7.08µM,0.562µM,u,12.6µM,0.0675µM
CCC(=O)N1c2nc(-c3ccco3)nn2C2(CCCCC2)[C@@H]2CCCC[C@@H]21,x,x,x,x,x,n
CCOc1ccc(CN(C)C(=O)[C@H](C)NC(=O)c2ccco2)cc1OC,n,x,n,n,x,n
COc1cccc(Nc2nc(-c3cccnc3)cs2)c1,u,x,u,u,x,4.8µM
Nc1c(-c2ccc(Cl)cc2)cnn1-c1cccc([N+](=O)[O-])c1,u,n,n,n,n,15µM
O=C(Nc1ccc2nc(SCC(=O)N3CCCC3)sc2c1)c1cccc(F)c1,x,x,x,x,x,n
CN(C)c1ccc(N=Nc2ccc(S(N)(=O)=O)cc2)cc1,2.8µM,x,1µM,21µM,x,2.7µM
c1ccc(SCc2cc(-c3ccccc3)no2)cc1,2.51µM,n,3.55µM,u,n,8.49µM
CSCCC(NS(=O)(=O)c1ccc2c(c1)oc(=O)n2C)C(=O)N1CCN(c2cc(Cl)ccc2C)CC1 (stereo unspecified),x,x,x,x,x,n
Cc1cc(O)ccc1Nc1nc2ccccc2nc1Nc1ccc(O)cc1C,n,n,n,n,n,16.9µM
SMILES,Rab9 prom act,SMN2 splice up,NPC1 prom act,ELG1 genotoxic,Luc counter,FLuc modulator
N#Cc1c(/N=C/c2cc3ccccc3s2)sc2c1CCC2,1.4µM,10µM,1.4µM,u,n,u
COc1cccc2sc3ccc(C#CC4(N)CCCCC4)cc3c(=O)c12,n,x,n,n,x,19µM
Cc1ccc2nc(-c3cc(-c4ccccc4)no3)cn2c1,0.251µM,x,0.794µM,0.259µM,x,0.213µM
O=C(Nc1ccc(F)cc1F)c1noc2c1CCc1ccccc1-2,x,11µM,x,x,x,u
COc1ccc(-c2nc3ccccc3s2)cc1NC(=O)c1cc(OC)c(OC)c(OC)c1,x,n,x,x,x,u
Cn1cccc1C(=O)N1CCC2(CC1)CCN(c1ccc(-c3ccccc3)cc1)CC2,x,n,x,x,n,x
O=C(Nc1ccc2nc(SCC(=O)N3CCOCC3)sc2c1)c1ccc(Br)cc1,x,x,x,x,x,10.7µM
CCC(=O)N1c2ccccc2[C@@H](N(C(C)=O)c2ccccc2)C[C@H]1C,n,7.94µM,n,23.1µM,n,n
CCc1ccccc1NC(=O)c1cnn(-c2ccccc2)c1C,n,x,n,n,x,u
COC(=O)C(C)Oc1ccc(-c2nccc(-c3ccc(F)cc3)n2)cc1 (stereo unspecified),n,x,n,n,x,15µM
Cc1ccc(Nc2cc(C)c(C#N)c3nc4ccccc4n23)c(C)c1,x,n,x,x,x,n
COc1cccc(CNn2cnnc2)c1O,n,x,n,n,n,n
COc1ccc(C(=O)NC(C(=O)N2CCc3ccccc32)C(C)C)cc1 (stereo unspecified),n,x,n,n,n,n
CCN(CCCNC(=O)Cn1ncc2c([nH]c3ccc(C)cc32)c1=O)Cc1ccccc1,n,x,n,n[9.26 µM],x,n
O=C1C(=O)N(CCN2CCOCC2)C(c2ccccn2)/C1=C(/O)c1ccc(F)cc1 (stereo unspecified),n,n,n,n,n,n
Clc1ccc(-c2nc(Cc3ccccc3)no2)cc1,u,n,u,20.6µM,n,12µM
O=C(CSc1nc(-c2ccccc2)[nH]c1-c1ccccc1)Nc1ccc2c(c1)OCO2,x,n,x,x,x,n

# Source: PubChem (National Center for Advancing Translational Sciences (NCATS))
